According to PubChem BioAssay AID493192 (National Center for Advancing Translational Sciences (NCATS), 2011):
Records with an inconclusive call do not appear. Calls of active or inactive are those of the source. The call rests on the fitted dose curve; in most records, active means well fitted activation curve with a large enough effect; inconclusive means small, poorly fitted or top-dose-only effect; inactive means no such curve, though single readings can be large or run the other way.

Experiment: qHTS Assay for Identifying a Potential Treatment of Ataxia-Telangiectasia: Hit Validation;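 further: phospho-KAP1 level by AlphaLISA as a proxy for ATM-like kinase activity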; on activity change, positive = activation: 0% is about no effect
Conditions: Ataxia-telangiectasia cell-based hit validation qHTS, in ATM-null A-T patient fibroblasts; series mostly up to 76.9 µM; activity change, positive = activation: at the top concentration
In short: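 KAP-1 phosphorylation was read by AlphaLISA as a measure of ATM-like activity in ATM-null F2112 fibroblasts. Compounds spanned up to 76.7 uM final, with 60 min exposure at 37C and a 6 hr detection incubation at 25C.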
Potency means the concentration at half of the fitted maximal effect.

| SMILES | activity change, positive = activation | Potency |
| --- | --- | --- |
| C(=N\Nc1ccccn1)/c1c[nH]c2ccccc12 | 5.21% (inactive) |  |
| Cc1nn(CC(=O)N(C)Cc2ccc(F)cc2)c(C)c1[N+](=O)[O-] | -3.5% (inactive) |  |
| Cc1cc(C)n2nc(C(=O)OCCOc3ccc(F)cc3)nc2n1 |  | 58.2 µM (active) |
| Cc1ccccc1OCC(=O)Nc1cccc(C(=O)O)c1 | 2.41% (inactive) |  |
| Clc1cccc(Cl)c1CSc1nnc(-c2ccncc2)s1 | 17.4% (inactive) |  |
| Cc1cc(C)c2c(Cn3ccnc3)cc(=O)oc2c1 | -11.2% (inactive) |  |
| CN(C)C(=O)CN(C)S(=O)(=O)c1ccc(Cl)cc1 | -10.1% (inactive) |  |
| COc1ccc(C2c3ccc(O)cc3Oc3ncn(CC(C)C)c(=N)c32)cc1 (stereo not given) | 7.69% (inactive) |  |
| CC1=NN(C(C#N)c2ccc([N+](=O)[O-])cc2)C(C)(C)C1 (stereo not given) | -18.5% (inactive) |  |
| COc1ccc2nc(C)cc(Nc3ccc(C(=O)O)cc3)c2c1 | 2.43% (inactive) |  |
| CC(C)OP(=O)(OC(C)C)C(O)c1ccc(N(C)C)cc1 (stereo not given) | 23.7% (inactive) |  |
| COc1cc(CCC(=O)OCC(=O)N2CCc3ccccc32)cc(OC)c1OC | -8.74% (inactive) |  |
| Cc1ccc(C)c(-c2csc(Nc3ncccn3)n2)c1 | -1.05% (inactive) |  |
| NC(=O)C1CCN(Cc2nc3cc(C(F)(F)F)ccc3c(=O)[nH]2)CC1 | -10.4% (inactive) |  |
| Cc1nc(Nc2ccc(Cl)cc2)c2oc3ccccc3c2n1 | -1.74% (inactive) |  |
| COc1ccc2c(c1)c(N=NC(N)=S)c(O)n2CC(=O)c1ccccc1 | 16.4% (inactive) |  |
| CC(=O)/C(N=Nc1nc2c([nH]1)c(=O)n(C)c(=O)n2C)=C(\C)O | 5.62% (inactive) |  |
| CCOc1cccc(/C=C/c2ccc3cccc(O)c3n2)c1OC |  | 32.8 µM (active) |
| O=C(CCCn1nnnc1CN1CCOCC1)N1CCC(c2ccc(F)cc2)C1 (stereo not given) | 20.8% (inactive) |  |
| CCOC(=O)Cn1c(-c2ccccc2)cc(SC)c(C#N)c1=O | -6.94% (inactive) |  |
